Laboratory results: PubChem BioAssay (Tox21)
Where “and” joins values, the source holds several entries; their conditions need not be identical. Equal values may be shown once. Results filed as inconclusive are left out. Entries that show only a call come without a potency. A structure can be active in one record and inactive in another. Calls of active or inactive are those of the source. Calls come from the whole dose curve; as a rule, active = well fitted curve in the direction sought with a large enough effect in the repeat runs; inconclusive = weak or mixed curves; inactive = no such curve, though single readings can be large; an effect the other way counts as inactive or inconclusive.

How the values were obtained:
[1] = A CellTox Green Cytotoxicity Assay to monitor cytotoxicity in HEK293 cells - 40 hour (AID 1224871); details: CellTox Green fluorescence; series mostly up to 76.8 µM; note: nearly all actives have a fitted effect of over 45% in size; note: potency is the fitted concentration of half-maximal effect
Method in brief: (§1)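 Fluorescence from a DNA-binding dye excluded by viable cells was measured repeatedly in the same HEK293 wells (600 cells/well) during continuous compound exposure at 37 C. Each assay gives one read point: 0, 8, 16, 24, 32 or 40 h.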

[2] = qHTS RealTime-Glo MT Cell Viability Assay in HepG2 cells - 8 hour (AID 1224873); details: RealTime-Glo luminescence; series mostly up to 76.8 µM; note: nearly all actives have a fitted effect of over 55% in size
Method in brief: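 HepG2 cells mixed with RealTime-Glo MT reagents (NanoLuc plus cell-permeant prosubstrate) were seeded at 600 cells/well, incubated 5 h at 37 C/5% CO2, then pinned with compounds in DMSO; nonlytic luminescence tracked viability during 40 h treatment.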

[3] = qHTS RealTime-Glo MT Cell Viability Assay in HEK293 cells - 40 hour (AID 1224874); details: RealTime-Glo luminescence; max response: stronger effect = lower value; note: nearly all actives have a fitted effect of over 50% in size; note: potency is the fitted concentration of half-maximal effect
Method in brief: (§2)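 Luminescence, which tracks viable cell number through reduction of the prosubstrate to a NanoLuc substrate, was read over continuous 37 C culture. Cells (600/well) were premixed with reagent and rested 5 h before 23 nL of compound in DMSO was pinned.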

[4] = A CellTox Green Cytotoxicity Assay to monitor cytotoxicity in HEK293 cells - 24 hour (AID 1224875); details: CellTox Green fluorescence; series mostly up to 76.8 µM; note: nearly all actives have a fitted effect of over 45% in size
Method in brief: as §1

[5] = A CellTox Green Cytotoxicity Assay to monitor cytotoxicity in HepG2 cells - 16 hour (AID 1224876); details: CellTox Green fluorescence; series mostly up to 76.8 µM; note: nearly all actives have a fitted effect of over 45% in size; note: potency is the fitted concentration of half-maximal effect
Method in brief: (§3)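 Real-time cytotoxicity: fluorescence of a cell-impermeant cyanine dye binding DNA of dead HepG2 cells, measured repeatedly (0–40 h) during compound exposure at 37 C. Cells seeded 600/well with reagent, dosed after 5 h.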

[6] = qHTS RealTime-Glo MT Cell Viability Assay in HepG2 cells - 32 hour (AID 1224877); details: RealTime-Glo luminescence; series mostly up to 76.8 µM; note: nearly all actives have a fitted effect of over 55% in size
Method in brief: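 Real-time, nonlytic viability: 600 HepG2 cells/well mixed with NanoLuc enzyme plus prosubstrate; 5 h settle, compound (DMSO) added by pintool; luminescence monitored over 40 h at 37 C.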

[7] = A CellTox Green Cytotoxicity Assay to monitor cytotoxicity in HepG2 cells - 24 hour (AID 1224878); details: CellTox Green fluorescence; series mostly up to 76.8 µM; note: nearly all actives have a fitted effect of over 45% in size; note: potency is the fitted concentration of half-maximal effect
Method in brief: as §3

[8] = A CellTox Green Cytotoxicity Assay to monitor cytotoxicity in HepG2 cells - 40 hour (AID 1224879); details: CellTox Green fluorescence; series mostly up to 76.8 µM; note: nearly all actives have a fitted effect of over 40% in size; note: potency is the fitted concentration of half-maximal effect
Method in brief: as §3

[9] = qHTS RealTime-Glo MT Cell Viability Assay in HEK293 cells - 0 hour (AID 1224880); details: RealTime-Glo luminescence; series mostly up to 76.8 µM
Method in brief: as §2

[10] = qHTS RealTime-Glo MT Cell Viability Assay in HEK293 cells - 16 hour (AID 1224872); details: RealTime-Glo luminescence; series mostly up to 76.8 µM; note: top concentration of the series differs between compounds; nearly all actives have a fitted effect of over 50% in size
Method in brief: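 Cells + reagent dispensed (600 cells/well, HEK293) → 5 h at 37 C/5% CO2 → 23 nL compound in DMSO pinned → 40 h at 37 C → luminescence read at 0, 8, 16, 24, 32, 40 h.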

Row | Structure (SMILES) | Potency [1] | outcome [2] | Potency [3] | Potency [4] | Potency [5] | outcome [6] | Potency [7] | Potency [8] | Potency [9] | Potency [10] | max response [3]
1 | NC(N)=NC(N)=NCCc1ccccc1 | inactive | inactive | 6.16 µM (active) | inactive | inactive | inactive | inactive | inactive | inactive |  | 
2 | O=C(O)CCCCC1CCSS1 (stereo unspecified) | inactive | inactive |  |  | inactive | inactive | inactive |  | inactive | inactive | 9.73% (inactive) and 12.3% (inactive) and 7.95% (inactive)
3 | CN(C)C=O | inactive | inactive |  | inactive | inactive | inactive | inactive |  | inactive |  | 2.24% (inactive) and 2.36% (inactive)
4 | COCC(C)N (stereo unspecified) | inactive | inactive |  |  | inactive | inactive | inactive | inactive | inactive | inactive | 4.72% (inactive) and 4.68% (inactive)
5 | Cc1cccc(C)c1O | inactive | inactive |  |  | inactive | inactive | inactive | inactive | inactive | inactive | 9.86% (inactive) and 0.971% (inactive)
6 | CC(=O)Oc1ccccc1C(=O)O | inactive | inactive |  | inactive | inactive | inactive | inactive | inactive | inactive |  | -0.0178% (inactive) and 14.7% (inactive) and 2.62% (inactive)
7 | Nc1cccc(N)c1 | inactive | inactive |  | inactive | inactive | inactive | inactive | inactive | inactive |  | 6.95% (inactive) and 5.34% (inactive) and 0.651% (inactive)
8 | COc1cc2c(c(OC)c1OC)-c1ccc(OC)c(=O)cc1[C@@H](NC(C)=O)CC2 | 34.3 µM (active) and inactive | inactive | 0.0216 µM (active) | inactive | inactive | inactive | inactive | 54.3 µM (active) and inactive | inactive |  | 
9 | COc1cc(C=O)ccc1O | inactive | inactive |  | inactive | inactive | inactive | inactive | inactive | inactive |  | 0.342% (inactive) and 3.21% (inactive) and 2.85% (inactive)
10 | O=C1OC(c2ccc(O)cc2)(c2ccc(O)cc2)c2ccccc21 | inactive | inactive |  |  | inactive | inactive | inactive |  | inactive | inactive | -0.757% (inactive)
11 | OCCCc1ccccc1 | inactive | inactive |  |  | inactive | inactive | inactive | inactive | inactive | inactive | 12.9% (inactive) and 2.88% (inactive)
12 | CC(=O)/C=C/C1=C(C)CCCC1(C)C | inactive | inactive |  | inactive | inactive | inactive | inactive | inactive | inactive |  | -10% (inactive) and 2.42% (inactive) and 0.0931% (inactive)
13 | CCOCCO | inactive | inactive |  |  | inactive | inactive | inactive | inactive | inactive | inactive | 1.5% (inactive) and 7.11% (inactive)
14 | CCOC(=O)C(C)(C)Oc1ccc(Cl)cc1 | inactive | inactive |  |  | inactive | inactive | inactive | inactive | inactive | inactive | 0.886% (inactive) and 6.32% (inactive) and -3.11% (inactive)
15 | CCc1cc(C(N)=S)ccn1 | inactive | inactive |  |  | inactive | inactive | inactive |  | inactive | inactive | 1.51% (inactive) and 1.72% (inactive) and 1.47% (inactive)
16 | COc1ccccc1NC(=O)CC(C)=O | inactive | inactive |  | inactive | inactive | inactive | inactive | inactive | inactive |  | -0.191% (inactive) and 6.19% (inactive)
17 | Oc1cccc(O)c1 | inactive | inactive |  |  | inactive | inactive | inactive | inactive | inactive | inactive | -0.181% (inactive) and -6.38% (inactive) and 1.58% (inactive)
18 | O=[N+]([O-])c1ccc(O)cc1 | inactive | inactive |  | inactive | inactive | inactive | inactive | inactive | inactive |  | -24.7% (inactive) and -8.36% (inactive) and 4.76% (inactive)
19 | COc1ccc(O)cc1 | inactive | inactive |  |  | inactive | inactive | inactive |  | inactive | inactive | -25.5% (inactive) and -26.5% (inactive) and -24.7% (inactive)
20 | O=C(OCc1ccccc1)c1ccccc1 | 43.8 µM (active) and inactive | inactive |  |  | inactive | inactive | inactive | inactive | inactive | inactive | -12% (inactive) and 0.176% (inactive) and 2.06% (inactive)
21 | CCCCCCCC(=O)OCC(O)CO (stereo unspecified) | inactive | inactive |  | inactive | inactive | inactive | inactive |  | inactive |  | 11.2% (inactive) and -0.735% (inactive)

Row | Structure (SMILES) | Potency [1] | outcome [2] | Potency [3] | Potency [4] | Potency [5] | outcome [6] | Potency [7] | Potency [8] | Potency [9] | Potency [10] | max response [3]
22 | CC(O)COc1ccccc1 (stereo unspecified) | inactive | inactive |  | inactive | inactive | inactive | inactive |  | inactive |  | 1.14% (inactive) and -0.457% (inactive) and -1.74% (inactive)
23 | COc1ccccc1O | inactive | inactive |  |  | inactive | inactive | inactive |  | inactive | inactive | 18.7% (inactive) and 1.57% (inactive) and 2.8% (inactive)
24 | CCCCCCCCOc1ccc(C(=O)c2ccccc2)c(O)c1 | inactive | inactive |  |  | inactive | inactive | inactive |  | inactive | inactive | -20.9% (inactive) and 7.71% (inactive) and 4.9% (inactive)
25 | C[C@]12CC[C@@H]3c4ccc(O)cc4C[C@@H](CCCCCCCCCS(=O)CCCC(F)(F)C(F)(F)F)[C@H]3[C@@H]1CC[C@@H]2O (stereo partly specified) | inactive |  | 43.6 µM (active) | inactive | inactive | inactive | inactive |  | inactive |  | 
26 | CC1=C(/C=C/C(C)=C/C=C/C(C)=C/C(=O)O)C(C)(C)CCC1 | inactive | inactive |  |  | inactive | inactive | inactive | inactive | inactive |  | -20% (inactive) and -18.8% (inactive) and -12.7% (inactive)
27 | O=c1c(-c2ccc(O)cc2)coc2cc(O)cc(O)c12 | inactive | inactive | 19.2 µM (active) and 19.5 µM (active) | inactive | inactive | inactive | inactive |  | inactive |  | 
28 | OC[C@@H](O)[C@@H](O)[C@H](O)[C@H](O)CO | inactive | inactive |  |  | inactive | inactive | inactive | inactive | inactive |  | 5.62% (inactive) and 0.187% (inactive) and 10.1% (inactive)
29 | C1CNCCN1 | inactive | inactive |  |  | inactive | inactive | inactive | inactive | inactive |  | 0.515% (inactive) and 0.916% (inactive)
30 | CC(=O)c1ccc(S(=O)(=O)NC(=O)NC2CCCCC2)cc1 | inactive | inactive |  |  | inactive | inactive | inactive | inactive | inactive |  | 0.507% (inactive) and 8.7% (inactive) and 3.73% (inactive)
31 | C=CC(=O)NC(C)(C)CS(=O)(=O)O | inactive and 43.6 µM (active) | inactive |  |  | inactive and 24.5 µM (active) | inactive | inactive and 24.5 µM (active) | inactive and 43.6 µM (active) | inactive |  | -2.52% (inactive) and 4.35% (inactive) and 4.55% (inactive)
32 | CCN(CC)CCOC(=O)c1ccc(N)cc1 | inactive | inactive |  |  | inactive | inactive | inactive | inactive | inactive |  | -6.53% (inactive) and -0.799% (inactive)
33 | O=C(O)CN(CC(=O)O)CC(=O)O | inactive | inactive |  |  | inactive | inactive | inactive | inactive | inactive |  | 3.36% (inactive) and 17.8% (inactive)
34 | CCn1cc(C(=O)O)c(=O)c2ccc(C)nc21 | inactive | inactive |  | inactive | inactive | inactive | inactive |  | inactive |  | 3.61% (inactive) and -3.49% (inactive) and 2.76% (inactive)
35 | CCCCOCCOCCSC#N | inactive | inactive |  |  | inactive | inactive | inactive | inactive | inactive |  | 7.99% (inactive) and 2.19% (inactive)
36 | Cc1cccc(Nc2cc(Cl)nc(SCC(=O)O)n2)c1C | inactive | inactive |  | inactive | inactive | inactive | inactive |  | inactive |  | -8.11% (inactive) and -6.81% (inactive) and -0.208% (inactive)
37 | COCCOCCOC | inactive | inactive |  | inactive | inactive | inactive | inactive |  | inactive |  | 13% (inactive) and 10.3% (inactive)
38 | CCCCNC(=O)NS(=O)(=O)c1ccc(N)cc1 | inactive | inactive |  |  | inactive | inactive | inactive | inactive | inactive |  | 3.02% (inactive) and 10% (inactive)
39 | C=CCOC(=O)CC(C)C | inactive | inactive |  |  | inactive | inactive | inactive | inactive | inactive |  | 4.01% (inactive) and 4.38% (inactive)
40 | CCCCC/C(C=O)=C\c1ccccc1 | inactive | inactive |  |  | inactive | inactive | inactive |  | inactive |  | -12% (inactive) and 4.41% (inactive) and 0.735% (inactive)
41 | CC(C)Cc1ccc(C(C)C(=O)O)cc1 (stereo unspecified) | inactive | inactive |  |  | inactive | inactive | inactive | inactive | inactive |  | 5.92% (inactive) and 7.46% (inactive) and 3.63% (inactive)
